The results in this text go back to PubChem BioAssay (NCATS).

A short description of test [1]: qHTS assay for measurement of the activity of small molecule inhibitors on Zika virus induced Caspase-3 activity in human iPSC derived neural progenitor cells (hNPCs) (AID 1224857). Also: nearly all actives have a fitted effect of over 65% in size. Put shortly: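 Zika virus (2 FFU/cell) infection of human iPSC-derived NPCs, 6 h, following 1 h compound preincubation. Read-out: Caspase-Glo 3/7 luminescence.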
Background: In qHTS, concentration-response curves come from the screen itself.

A short description of test [2]: qHTS assay for measurement of the activity of small molecule inhibitors on Zika virus induced Caspase-3 activity in human astrocytoma cells (AID 1224859). Put shortly:
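Caspase activation in ZIKV-infected SNB-19 cells (2 FFU/cell, 6 h) measured by Caspase-Glo 3/7 luminescence after 30 min RT; compound pre-incubated 1 h; normalised to uninfected and infected controls.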

A short description of test [3]: Natriuretic polypeptide receptor (hNpr1) antagonism - Pilot counterscreen GloSensor control cell line (AID 1347045; calls by dose curve; also: potency is read from the fitted curve at half-maximal effect). An outline of the steps: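 HEK293 cGMP-sensor cells; 2% GloSensor reagent 2 h RT; LOPAC compounds in 1:5 titrations 30-50 min; 50 uM SNP 20 min; luminescence pre-read and post-read.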
In test [4] the target is Atrial natriuretic peptide receptor 1 (Homo sapiens) (UniProt P16066). Description: Natriuretic polypeptide receptor (hNpr1) antagonism - Pilot screen (AID 1347049; calls by dose curve;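 also: agonist-evoked cGMP luminescence read 20 min after hNppA addition; series mostly up to about 58 µM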). Put shortly:
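cGMP-sensor HEK293/hNpr1 cells, 1500/well, plated overnight at 37C. 2% GloSensor reagent, 2 h RT. Compound (23 nL pin transfer) 30 min RT, baseline luminescence pre-read. 0.1 nM hNppA, 20 min RT, post-read.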

Test [5] has as its target Atrial natriuretic peptide receptor 2 (Homo sapiens) (UniProt P20594). Description: Natriuretic polypeptide receptor (hNpr2) antagonism - Pilot subtype selectivity assay (AID 1347050; calls by dose curve). An outline of the steps: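 Luminescence from a genetically encoded cGMP luciferase biosensor in hNpr2-expressing HEK293 cells is read before and 20 min after adding 1 nM hNppC. Test compounds, in interplate 1:5 titrations, are added 30-50 min ahead of the agonist.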

The nature of test [6]: NS1 protein of Zika virus - qHTS assay to identify small molecule inhibitors in human HEK 293 cells (AID 1347053). Also: series mostly up to about 46 µM; nearly all actives have a fitted effect of over 55% in size. An outline of the steps: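 TR-FRET signal from two anti-ZIKV NS1 antibodies quantified NS1 in HEK 293 cells 24 h after MR766 infection at MOI = 0.5; compounds were added 1 h before virus. Uninfected cells and infected cells defined the NS1 normalization range.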

In test [7] the target is T1, Tyrosine-protein phosphatase non-receptor type substrate 1 (Homo sapiens) + Leukocyte surface antigen CD47 (Homo sapiens) (UniProt P78324+Q08722). Description: CD47-SIRPalpha protein protein interaction - LANCE assay qHTS validation (AID 1347057; active = well fitted curve in the direction sought with a large enough effect in the signal ratio, with a control signal flat, not every such curve was filed as active; the % refers to the signal ratio; also: series mostly up to about 38 µM). An outline of the steps:
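Inhibition of soluble CD47/SIRPalpha ectodomain association by titrated compounds, measured as 665/615 nm time-resolved FRET ratio after sequential 30 min room-temperature incubations.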
On the technique in general: In TR-FRET formats the signal depends on donor and acceptor labels being close together.

Test [8] has as its target T1, Tyrosine-protein phosphatase non-receptor type substrate 1 (Homo sapiens) + Leukocyte surface antigen CD47 (Homo sapiens). Description: CD47-SIRPalpha protein protein interaction - HTRF assay qHTS validation (AID 1347058; active = well fitted curve in the direction sought with a large enough effect in the signal ratio, not every such curve was filed as active; the % refers to the signal ratio; also: series mostly up to about 38 µM). An outline of the steps:
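Soluble extracellular domains (6His-CD47, Avi-tag-biotinylated SIRPalpha) in PBS pH 7.4 with 0.05% IGEPAL CA-630. Compounds were preincubated 30 min at RT with CD47 and anti-His-Eu, then SIRPalpha and SAV-XL665 were added. TR-FRET 665/615 ratio.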

Test [9] shares this target. Description: CD47-SIRPalpha protein protein interaction - Alpha assay qHTS validation (AID 1347059).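 Also: bead proximity luminescence from CD47 binding SIRPalpha after compound preincubation with SIRPalpha.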 Put shortly:
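SIRPalpha-biotin 25 nM + cpd, 30 min RT, dark; add CD47-His 12.5 nM, 30 min; add Ni-NTA/SAV beads 10 ug/mL, 30 min; AlphaScreen. Buffer PBS pH 7.4 + 0.05% IGEPAL CA-630. Non-biotinylated SIRPalpha as control inhibitor.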

Test [10] has as its target Parathyroid hormone/parathyroid hormone-related peptide receptor (Homo sapiens) (UniProt Q03431). Description: qHTS for PTHR1 Agonists: Optimization Screen against the NCGC LOPAC library (AID 1347079).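 Also: GloSensor cAMP luminescence in HEK-293 GP2 cells expressing human PTHR1 with IBMX.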 Also: potency is read from the fitted curve at half-maximal effect. Put shortly:
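Signal increase flags agonism. GP2 cells, derived from HEK-293, express human PTHR1 and a GloSensor cAMP construct.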

For test [11], the target named is N-terminal Xaa-Pro-Lys N-methyltransferase 1 (Homo sapiens) (UniProt Q9BV86). Description: qHTS Assay for Inhibitors of N-terminal methyltransferase 1 (NTMT1): LOPAC validation of the NTMT1 SAHH-coupled ThioGlo3 Assay (AID 1347143).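 Also: SAH from peptide methylation measured as thiol fluorescence via SAHH coupling and ThioGlo3; nearly all actives have a fitted effect of over 70% in size.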 Also: potency is read from the fitted curve at half-maximal effect. Put shortly:
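Steps: dispense 125nM NTMT1; pin-transfer test compounds at several concentrations, with 1uM RCC1-6 peptide as control; incubate 1 min; start with reagent holding 100uM SAM, 10uM SAHH, 15uM ThioGlo3; read at 0 and 30 min.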

Test [12] has as its system Zika virus NS2B-NS3 protease (unlinked). Briefly: Optimization of GU AMC qHTS for Zika virus inhibitors: Unlinked NS2B-NS3 protease assay (AID 1347151). Also: series mostly up to about 52 µM; nearly all actives have a fitted effect of over 80% in size. An outline of the steps:
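Unlinked protease (25 nM final); buffer 10 mM Tris-HCl pH 8.0 + 0.01% Tween 20; AMC substrate; 15 min RT, dark; Δfluorescence normalized to no-inhibitor/no-enzyme controls; 4-parameter Hill fit.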

The structures appear in SMILES notation. Inconclusive results are not listed. The source made the active and inactive calls. Unless noted, calls follow the shape of the dose curve; as a rule, active = well fitted curve in the direction sought with a large enough effect; inconclusive = small, poorly fitted or top-dose-only effect, or another doubt; inactive = no such curve, though single readings can be large; an effect the other way counts as inactive or inconclusive.

Parathyroid hormone/parathyroid hormone-related peptide receptor (Homo sapiens), sequence (Q03431 whole entry, looked up): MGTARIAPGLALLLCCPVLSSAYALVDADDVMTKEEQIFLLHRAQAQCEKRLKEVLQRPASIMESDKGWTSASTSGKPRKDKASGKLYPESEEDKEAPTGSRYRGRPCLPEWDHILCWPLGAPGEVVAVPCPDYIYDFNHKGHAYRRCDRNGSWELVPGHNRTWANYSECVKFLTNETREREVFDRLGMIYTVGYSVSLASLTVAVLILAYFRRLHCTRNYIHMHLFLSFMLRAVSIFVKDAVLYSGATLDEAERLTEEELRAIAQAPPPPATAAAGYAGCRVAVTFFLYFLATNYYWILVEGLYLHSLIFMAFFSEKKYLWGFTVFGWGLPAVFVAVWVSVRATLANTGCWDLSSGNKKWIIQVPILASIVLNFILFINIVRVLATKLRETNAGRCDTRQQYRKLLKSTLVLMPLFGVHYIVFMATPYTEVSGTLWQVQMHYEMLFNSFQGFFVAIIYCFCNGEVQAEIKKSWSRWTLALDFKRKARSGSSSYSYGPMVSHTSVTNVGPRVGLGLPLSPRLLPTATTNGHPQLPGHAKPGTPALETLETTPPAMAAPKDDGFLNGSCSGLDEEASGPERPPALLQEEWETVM
T1 sequence (P78324 whole entry, looked up, the tested form may be a part): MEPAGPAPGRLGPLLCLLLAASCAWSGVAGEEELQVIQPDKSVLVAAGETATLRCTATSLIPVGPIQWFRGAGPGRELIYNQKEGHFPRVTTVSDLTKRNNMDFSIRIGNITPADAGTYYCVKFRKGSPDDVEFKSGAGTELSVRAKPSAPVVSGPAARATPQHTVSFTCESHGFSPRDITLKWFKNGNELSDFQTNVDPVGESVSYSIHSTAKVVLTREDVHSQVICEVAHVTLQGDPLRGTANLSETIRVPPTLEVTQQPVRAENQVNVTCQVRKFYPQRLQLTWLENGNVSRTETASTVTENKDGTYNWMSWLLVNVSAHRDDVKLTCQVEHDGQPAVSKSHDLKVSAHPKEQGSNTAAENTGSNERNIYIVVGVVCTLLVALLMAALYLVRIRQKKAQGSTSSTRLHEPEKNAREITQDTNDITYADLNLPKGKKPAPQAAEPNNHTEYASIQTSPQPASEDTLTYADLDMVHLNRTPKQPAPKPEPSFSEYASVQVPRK
T1 sequence (Q08722 whole entry, looked up, the tested form may be a part): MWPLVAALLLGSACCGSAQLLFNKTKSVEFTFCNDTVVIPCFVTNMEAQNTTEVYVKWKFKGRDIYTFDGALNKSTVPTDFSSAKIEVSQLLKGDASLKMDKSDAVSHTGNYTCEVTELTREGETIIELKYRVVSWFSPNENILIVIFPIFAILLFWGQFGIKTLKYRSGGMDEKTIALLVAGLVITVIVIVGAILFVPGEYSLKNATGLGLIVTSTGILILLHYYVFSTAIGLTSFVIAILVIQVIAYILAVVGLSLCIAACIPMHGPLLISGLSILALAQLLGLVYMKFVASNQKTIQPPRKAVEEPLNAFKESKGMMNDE
Atrial natriuretic peptide receptor 2 (Homo sapiens), sequence (P20594 whole entry, looked up): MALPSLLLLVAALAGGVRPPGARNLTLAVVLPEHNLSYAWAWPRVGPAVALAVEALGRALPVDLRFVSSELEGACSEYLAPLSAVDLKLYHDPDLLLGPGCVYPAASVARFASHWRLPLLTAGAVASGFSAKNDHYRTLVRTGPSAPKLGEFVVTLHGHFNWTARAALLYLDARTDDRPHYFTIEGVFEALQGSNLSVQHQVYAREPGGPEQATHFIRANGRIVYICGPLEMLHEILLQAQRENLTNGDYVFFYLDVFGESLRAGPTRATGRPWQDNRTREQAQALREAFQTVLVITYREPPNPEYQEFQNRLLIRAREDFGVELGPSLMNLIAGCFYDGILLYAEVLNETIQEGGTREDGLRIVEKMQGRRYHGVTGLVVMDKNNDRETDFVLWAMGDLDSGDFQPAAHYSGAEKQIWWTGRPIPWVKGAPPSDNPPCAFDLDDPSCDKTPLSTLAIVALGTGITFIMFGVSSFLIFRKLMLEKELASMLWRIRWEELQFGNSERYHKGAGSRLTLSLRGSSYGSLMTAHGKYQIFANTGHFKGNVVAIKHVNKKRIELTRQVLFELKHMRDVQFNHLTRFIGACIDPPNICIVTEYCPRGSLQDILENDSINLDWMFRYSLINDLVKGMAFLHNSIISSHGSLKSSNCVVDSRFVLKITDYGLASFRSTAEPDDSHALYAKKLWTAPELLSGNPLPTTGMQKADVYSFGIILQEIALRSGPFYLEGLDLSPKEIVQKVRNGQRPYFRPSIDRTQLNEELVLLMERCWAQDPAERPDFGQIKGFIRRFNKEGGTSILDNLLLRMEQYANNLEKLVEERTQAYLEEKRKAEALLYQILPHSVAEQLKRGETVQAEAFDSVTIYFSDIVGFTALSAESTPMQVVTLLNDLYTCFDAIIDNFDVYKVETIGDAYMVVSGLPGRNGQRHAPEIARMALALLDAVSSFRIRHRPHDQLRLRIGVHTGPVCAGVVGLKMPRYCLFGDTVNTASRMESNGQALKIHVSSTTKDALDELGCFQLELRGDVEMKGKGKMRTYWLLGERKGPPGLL
Atrial natriuretic peptide receptor 1 (Homo sapiens), sequence (P16066 whole entry, looked up): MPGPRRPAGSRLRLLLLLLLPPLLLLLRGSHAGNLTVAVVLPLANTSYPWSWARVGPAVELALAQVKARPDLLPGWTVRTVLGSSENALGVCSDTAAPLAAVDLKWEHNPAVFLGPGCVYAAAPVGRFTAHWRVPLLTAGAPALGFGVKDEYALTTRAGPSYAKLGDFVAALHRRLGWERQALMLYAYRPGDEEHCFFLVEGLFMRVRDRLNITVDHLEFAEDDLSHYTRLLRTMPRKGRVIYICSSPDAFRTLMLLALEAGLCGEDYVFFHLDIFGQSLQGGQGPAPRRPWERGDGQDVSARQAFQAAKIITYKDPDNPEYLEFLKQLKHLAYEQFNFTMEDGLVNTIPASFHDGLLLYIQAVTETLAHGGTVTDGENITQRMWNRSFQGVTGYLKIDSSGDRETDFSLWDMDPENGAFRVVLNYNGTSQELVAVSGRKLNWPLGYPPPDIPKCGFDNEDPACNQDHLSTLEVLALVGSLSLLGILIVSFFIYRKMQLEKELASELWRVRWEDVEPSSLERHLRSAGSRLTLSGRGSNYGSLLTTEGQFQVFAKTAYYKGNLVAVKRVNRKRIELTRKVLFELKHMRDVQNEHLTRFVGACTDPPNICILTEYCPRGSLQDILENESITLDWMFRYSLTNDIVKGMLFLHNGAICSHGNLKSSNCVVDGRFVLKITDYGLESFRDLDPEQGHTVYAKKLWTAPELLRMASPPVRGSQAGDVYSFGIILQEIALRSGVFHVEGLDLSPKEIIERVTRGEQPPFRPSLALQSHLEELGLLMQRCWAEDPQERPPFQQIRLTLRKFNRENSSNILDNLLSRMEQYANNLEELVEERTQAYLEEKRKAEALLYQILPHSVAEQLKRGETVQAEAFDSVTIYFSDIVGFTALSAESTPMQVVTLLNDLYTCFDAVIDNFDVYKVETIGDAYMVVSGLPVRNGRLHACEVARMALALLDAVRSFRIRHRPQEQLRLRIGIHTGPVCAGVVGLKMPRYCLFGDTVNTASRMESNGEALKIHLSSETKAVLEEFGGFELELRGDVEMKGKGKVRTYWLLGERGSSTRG
N-terminal Xaa-Pro-Lys N-methyltransferase 1 (Homo sapiens), sequence (Q9BV86 whole entry, looked up): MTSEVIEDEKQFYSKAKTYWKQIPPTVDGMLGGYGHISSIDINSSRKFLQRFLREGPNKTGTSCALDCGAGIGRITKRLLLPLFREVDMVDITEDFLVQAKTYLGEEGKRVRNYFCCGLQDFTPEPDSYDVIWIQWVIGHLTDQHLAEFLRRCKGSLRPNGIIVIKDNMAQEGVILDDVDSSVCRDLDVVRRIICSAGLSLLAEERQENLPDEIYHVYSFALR

Regarding `Cc1cc(Cn2cnc3c2C[C@@H](C(=O)O)N(C(=O)C(c2ccccc2)c2ccccc2)C3)ccc1N`, the Potency entry in test [1], in [2], in [3], in test [4], in [5] and in test [6] was “inactive” in each case. Further, the Potency entry in test [7], in test [9], in test [10], in test [11] and in [12] was “inactive” in each case. The outcome in test [8] was inactive.

`NC(=O)CNCCC(c1ccccc1)c1ccccc1`: the Potency result in [1], in test [2], in test [3], in test [4], in test [5] and in [6] was “inactive” in each case. Further, the Potency result in test [7], in [9], in [10], in [11] and in test [12] was “inactive” in each case. Besides, the result in test [8] was inactive.

For the compound `O=c1onc2n1-c1cc(Br)ccc1OC2`, the Potency entry in test [1], in [2], in [4], in [5], in test [6] and in test [7] was “inactive” throughout. The Potency entry in [9], in [10], in [11] and in [12] was “inactive” in each case. Moreover, the Potency in [3] was 0.131 µM (active). For the same compound, the outcome in test [8] was inactive.

For the compound `CCCCS(=N)(=O)CC[C@H](N)C(=O)O` (some centres not stated), the Potency result in test [1], in test [2], in test [3], in [4], in test [5] and in [6] was “inactive” throughout. In addition, the Potency result in test [7], in test [9], in [10], in test [11] and in [12] was “inactive” throughout. The result in test [8] was inactive.

For the compound `C[C@@H](NCCc1ccc(O)cc1)[C@@H](O)c1ccc(O)cc1`, the Potency entry in test [1], in [2], in test [3], in [4], in test [5] and in [6] was “inactive” each time. Also, the Potency result in test [7], in [9], in [11] and in test [12] was “inactive” each time. The result in test [8] was inactive. Besides, the Potency in [10] was 2.38 µM (active).

As to `CSC(=N)N`, the Potency result in test [1], in [2], in test [3], in [4], in test [5] and in test [6] was “inactive” in each case. Besides, the Potency entry in [7], in test [9], in test [10], in test [11] and in [12] was “inactive” throughout. Also, the outcome in test [8] was inactive.

Turning to `[Li+]`, the Potency result in test [1], in [2], in test [3], in [4], in [5] and in [6] was “inactive” each time. The Potency entry in test [7], in test [9], in test [10], in test [11] and in [12] was “inactive” each time. Moreover, in test [8], the outcome was inactive.

As to `CN[C@H](CC(=O)O)C(=O)O`, the Potency entry in test [1], in test [2], in [3], in test [4], in [5] and in test [6] was “inactive” in each case. Besides, the Potency entry in test [7], in test [9], in [10], in [11] and in test [12] was “inactive” in each case. Further, the result in test [8] was inactive.

For `Cn1ccnc1`, the Potency result in test [1], in test [2], in [3], in test [4], in test [5] and in test [6] was “inactive” throughout. The Potency entry in test [7], in test [9], in [10], in test [11] and in test [12] was “inactive” each time. Moreover, the result in test [8] was inactive.

Regarding `CCCCCCC(=O)OC1CC(C)(C)NC(C)(C)C1`, the Potency result in test [1], in test [2], in test [3], in [4], in [5] and in test [6] was “inactive” each time. Also, the Potency entry in [7], in test [9], in test [10], in [11] and in test [12] was “inactive” each time. The outcome in test [8] was inactive.

As to `NC(N)=NC(N)=Nc1cccc(Cl)c1`, the Potency entry in [1], in test [2], in [3], in test [4], in test [5] and in [6] was “inactive” each time. In addition, the Potency result in [7], in [9], in [10], in [11] and in test [12] was “inactive” throughout. Further, the result in test [8] was inactive.

Turning to `Oc1cc2c(cc1O)C(c1ccccc1)CNCC2` (configuration not stated), the Potency result in test [1], in test [2], in test [3], in test [4], in test [5] and in test [6] was “inactive” in each case. Further, the Potency entry in test [7], in [9], in [10] and in [12] was “inactive” in each case. The result in test [8] was inactive. Besides, in test [11], the Potency is 44.7 µM (active).

On to `O=C(O)CCC(=O)N1CCCC1C(=O)O` (configuration not stated), for which the Potency result in [1], in test [2], in [3], in test [4], in [5] and in test [6] was “inactive” in each case. Further, the Potency result in test [7], in test [9], in test [10], in [11] and in test [12] was “inactive” throughout. Also, the result in test [8] was inactive.

For `OC[C@H]1NC[C@@H](O)[C@@H]1O`, the Potency result in test [1], in test [2], in test [3], in test [4], in test [5] and in test [6] was “inactive” throughout. Moreover, the Potency result in test [7], in test [9], in test [10], in test [11] and in [12] was “inactive” in each case. The outcome in test [8] was inactive.

`C=CCNc1ncnc2ccc(Br)cc12`: the Potency entry in test [1], in [2], in [3], in [4], in test [5] and in test [6] was “inactive” in each case. The Potency result in test [7], in test [9], in test [10], in test [11] and in test [12] was “inactive” in each case. Besides, the outcome in test [8] was inactive.

For the compound `O=C(O)C1CN(CCCP(=O)(O)O)CCN1` (configuration not stated), the Potency result in test [1], in test [2], in test [3], in test [4], in test [5] and in [6] was “inactive” in each case. Also, the Potency entry in [7], in test [9], in [10], in test [11] and in [12] was “inactive” throughout. In addition, the result in test [8] was inactive.

For `N[C@@H](Cc1c[nH]c2ccccc12)C(=O)O`, the Potency entry in [1], in test [2], in test [3], in test [4], in test [5] and in test [6] was “inactive” in each case. The Potency result in test [7], in [9], in test [10], in test [11] and in [12] was “inactive” in each case. Also, the outcome in [8] was inactive.

For `CC(C)C[C@H](NC(=O)[C@H](O)[C@H](N)Cc1ccccc1)C(=O)O`, the Potency entry in [1], in [2], in [3], in test [4], in test [5] and in test [6] was “inactive” each time. In addition, the Potency entry in test [7], in test [9], in test [10], in test [11] and in test [12] was “inactive” in each case. Besides, the outcome in [8] was inactive.

On to `O=C(O)c1cc(=O)cc(C(=O)O)[nH]1`, for which the Potency result in test [1], in [2], in test [3], in [4], in test [5] and in [6] was “inactive” in each case. For the same compound, the Potency result in [7], in [9], in [10], in test [11] and in [12] was “inactive” throughout. Moreover, the result in test [8] was inactive.

On to `Cc1cccc(C2CN(C)CCc3c2cc(O)c(O)c3Cl)c1` (configuration not stated), for which the Potency result in test [1], in test [2], in test [3], in test [4], in [5] and in test [6] was “inactive” throughout. For the same compound, the Potency result in test [7], in [9], in test [10] and in test [12] was “inactive” throughout. Besides, the result in [8] was inactive. Moreover, in test [11], the Potency is 56.2 µM (active).

As for `CC1=C(C(=O)O)N2C(=O)[C@@H](NC(=O)C(N)C3=CCC=CC3)[C@H]2SC1` (some centres not stated), the Potency entry in test [1], in test [2], in [3], in test [4], in test [5] and in test [6] was “inactive” in each case. Further, the Potency result in test [7], in test [9], in test [10], in [11] and in test [12] was “inactive” throughout. Further, in test [8], the result was inactive.
